# Results published in the supplement of paper PMC8728848.
# Shown is part of a subset that was picked to be rich in the strongest signals.
# What was measured:
# Experiment in all cases: glycan array binding signal (z-score within array); higher = stronger binding
# Settings in all cases: glycan notation: IUPAC condensed, linker removed
# Fuc(a1-2)Gal = target: Fuc(a1-2)Gal
# In short: (§1)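 The binding signal is a Z-score computed within each array and averaged over linkers. Arrays of the same protein sequence at different concentrations or buffers were also averaged together. Data originate from 3228 arrays in the Consortium for Functional Glycomics database, kept only where the protein sequence was available.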
# Fuc(a1-2)[Gal(a1-3)]Gal = target: Fuc(a1-2)[Gal(a1-3)]Gal
# In short: as §1
# [1] = target: Fuc(a1-3)[Gal3S(b1-4)]Glc6S
# In short: as §1
# Gal(a1-3)GalNAc = target: Gal(a1-3)GalNAc
# In short: as §1
# Gal(a1-4)Gal(b1-4)Glc = target: Gal(a1-4)Gal(b1-4)Glc
# In short: as §1
# Gal(a1-4)GlcNAc = target: Gal(a1-4)GlcNAc
# In short: as §1
# Gal(b1-2)Gal = target: Gal(b1-2)Gal
# In short: as §1
# [2] = target: Gal(b1-4)GalNAc(a1-3)[Fuc(a1-2)]Gal(b1-4)GlcNAc
# In short: as §1
# [3] = target: Gal(b1-4)GlcNAc(b1-3)GalNAc
# In short: as §1
# Gal3S(b1-4)GlcNAc = target: Gal3S(b1-4)GlcNAc
# In short: as §1
# [4] = target: Gal3S(b1-4)[Fuc(a1-3)]Glc
# In short: as §1
# GalNAc(b1-4)GlcNAc = target: GalNAc(b1-4)GlcNAc
# In short: as §1
# GlcA(b1-3)Gal = target: GlcA(b1-3)Gal
# In short: as §1
# [5] = target: GlcNAc(b1-4)GlcNAc(b1-4)GlcNAc(b1-4)GlcNAc(b1-4)GlcNAc(b1-4)GlcNAc
# In short: as §1
# [6] = target: Neu5Ac(a2-3)Gal(b1-3)GalNAc
# In short: as §1
# [7] = target: Neu5Ac(a2-3)Gal(b1-3)GalNAc(b1-3)Gal(a1-4)Gal(b1-4)Glc
# In short: as §1
# [8] = target: Neu5Ac(a2-3)Gal(b1-3)GalNAc(b1-4)[Neu5Ac(a2-3)]Gal(b1-4)Glc
# In short: as §1
# [9] = target: Neu5Ac(a2-3)Gal(b1-3)[Neu5Ac(a2-6)]GalNAc
# In short: as §1
# Neu5Ac(a2-3)Gal(b1-4)Glc = target: Neu5Ac(a2-3)Gal(b1-4)Glc
# In short: as §1
# [10] = target: Neu5Ac(a2-3)Gal(b1-4)GlcNAc(b1-2)Man(a1-3)[GlcNAc(b1-2)Man(b1-4)GlcNAc(b1-2)Man(a1-6)]Man(b1-4)GlcNAc(b1-4)GlcNAc
# In short: as §1
# [11] = target: Neu5Ac(a2-3)Gal(b1-4)GlcNAc(b1-6)[Neu5Ac(a2-3)Gal(b1-3)]GalNAc
# In short: as §1
# [12] = target: Neu5Ac(a2-3)Gal(b1-4)GlcNAc6S
# In short: as §1
# [13] = target: Neu5Ac(a2-3)Gal(b1-4)[Fuc(a1-3)]GlcNAc(b1-3)Gal(b1-4)[Fuc(a1-3)]GlcNAc(b1-3)Gal(b1-4)[Fuc(a1-3)]GlcNAc
# In short: as §1
# [14] = target: Neu5Ac(a2-3)GalNAc(b1-4)GlcNAc
# In short: as §1
# [15] = target: Neu5Ac(a2-6)Gal(b1-4)GlcNAc(b1-2)Man(a1-3)[GlcNAc(b1-2)Man(a1-6)]Man(b1-4)GlcNAc(b1-4)GlcNAc
# In short: as §1
# [16] = target: Neu5Ac(a2-6)Gal(b1-4)GlcNAc(b1-2)Man(a1-6)[GlcNAc(b1-2)Man(a1-3)]Man(b1-4)GlcNAc(b1-4)GlcNAc
# In short: as §1
# [17] = target: Neu5Ac(a2-6)GalNAc(b1-4)GlcNAc
# In short: as §1
binder,measurement,setting,value
"LYVE-1 (Homo sapiens), Q9Y5Y7 (protein) MARCFSLVLLLTSIWTTRLLVQGSLRAEELSIQVSCRIMGITLVSKKANQQLNFTEAKEACRLLGLSLAGKDQVETALKASFETCSYGWVGDGFVVISRISPNPKCGKNGVGVLIWKVPVSRQFAAYCYNSSDTWTNSCIPEIITTKDPIFNTQTATQTTEFIVSDSTYSVASPYSTIPAPTTTPPAPASTSIPRRKKLICVTEVFMETSTMSTETEPFVENKAAFKNEAAGDPEVKFNWYVDGVEVHNAKPREEQYNSTYRVVSLVTVLHQDWLNGKEYKCKVSNKALPAPIEKTISKAKGQPREPQVYTLPPSRDELTKNQVSLTCLVKGFYPSDIAVEWESNGQPENNYKTTPPVLDSDGSFFLYSKLTVDKSRWQQGNVFSCSVMHEALHNHYTQRSLSLSPGK",glycan array binding signal (z-score),Fuc(a1-2)Gal,-0.222
same,glycan array binding signal (z-score),Fuc(a1-2)[Gal(a1-3)]Gal,0.242
same,glycan array binding signal (z-score),[1],-0.066
same,glycan array binding signal (z-score),Gal(a1-3)GalNAc,-0.27
same,glycan array binding signal (z-score),Gal(a1-4)Gal(b1-4)Glc,-0.09
same,glycan array binding signal (z-score),Gal(a1-4)GlcNAc,-0.269
same,glycan array binding signal (z-score),Gal(b1-2)Gal,-0.409
same,glycan array binding signal (z-score),[2],-0.338
same,glycan array binding signal (z-score),[3],-0.411
same,glycan array binding signal (z-score),Gal3S(b1-4)GlcNAc,-0.036
same,glycan array binding signal (z-score),[4],-0.34
same,glycan array binding signal (z-score),GalNAc(b1-4)GlcNAc,-0.259
same,glycan array binding signal (z-score),GlcA(b1-3)Gal,-0.466
same,glycan array binding signal (z-score),[5],-0.624
same,glycan array binding signal (z-score),[6],3.93
same,glycan array binding signal (z-score),[7],1.74
same,glycan array binding signal (z-score),[8],4.82
same,glycan array binding signal (z-score),[9],0.133
same,glycan array binding signal (z-score),Neu5Ac(a2-3)Gal(b1-4)Glc,0.324
same,glycan array binding signal (z-score),[10],-0.128
same,glycan array binding signal (z-score),[11],6.79
same,glycan array binding signal (z-score),[12],-0.351
same,glycan array binding signal (z-score),[13],5.13
same,glycan array binding signal (z-score),[14],3.73
same,glycan array binding signal (z-score),[15],-0.596
same,glycan array binding signal (z-score),[16],-0.436
same,glycan array binding signal (z-score),[17],2.4
